High-throughput results (PubChem BioAssay)
hgDAF12 agonist: hgDAF-12 agonism, primary luciferase screen; HEK293 GAL4-hgDAF12 UAS-luciferase reporter, agonist luminescence; normalized to butyrate control; activation, % at 6.8 µM; 370,000 tested, 1.8% active; AID 687014;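 active means activation above a cutoff set at the mean of all screened compounds plus 3 SD, cut at about 10% in these data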;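 further: 0% = DMSO wells and 100% = sodium butyrate wells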
DAX1 inh-1: inhibitors of human orphan nuclear receptor DAX1 (NR0B1). P51843. HEK293 Gal4-DAX1 luciferase reporter, luminescence. inhibition, % at 6.75 µM. 340,000 tested, 0.99% active;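 active means inhibition above the mean over all tested compounds plus 3 SD, cut at about 4.2% in these data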;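 further: 0% = DAX1-transfected cells with DMSO and 100% = empty-vector control cells with DMSO; inhibition shows as a rise in luminescence from relieved DAX1 repression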
Target sequence (P51843 207-470 limits assumed): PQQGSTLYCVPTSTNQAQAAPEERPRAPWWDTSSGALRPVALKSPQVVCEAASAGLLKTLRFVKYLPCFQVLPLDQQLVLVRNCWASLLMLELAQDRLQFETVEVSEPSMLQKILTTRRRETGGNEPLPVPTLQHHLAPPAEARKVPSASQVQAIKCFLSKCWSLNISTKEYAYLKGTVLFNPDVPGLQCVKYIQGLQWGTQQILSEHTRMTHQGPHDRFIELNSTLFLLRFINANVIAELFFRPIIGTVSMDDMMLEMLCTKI
DAX1 inh-2: inhibitors of DAX1 repression of SF-1 activated StAR promoter; 370,000 tested, 1.1% active; inhibition, % at 6.8 µM; HEK293T StAR-luciferase reporter, SF-1/DAX-1 repression relief;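 active means inhibition above the mean over all tested compounds plus 3 SD, cut at about 3.6% in these data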;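 further: 0% = DAX-1 cells with DMSO and 100% = cells lacking DAX-1 with DMSO; higher inhibition means more luminescence from relief of DAX-1 repression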
ssDAF12 agonist: S. stercoralis DAF-12 activation, primary screen; HEK293 ssDAF-12/GRIP1 lit1-tk-luc reporter, luminescence; % of 3 µM dafachronic acid response; activation, % at 6.8 µM; 370,000 tested, 1% active;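 active means activation above the mean over all tested compounds plus 3 SD, cut at about 0.9% in these data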;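 further: 0% = DMSO-only wells and 100% = 3 µM delta7-dafachronic acid wells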
hcDAF-12 act: H. contortus DAF-12 activation, primary screen; HEK293 hcDAF-12 lit1-tk-luc reporter, luminescence; 0% DMSO, 100% Δ7-dafachronic acid; activation, % at 6.8 µM; 370,000 tested, 1.4% active; AID 652067;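 active means activation above the mean of all tested compounds plus 3 SD, cut at about 5.5% in these data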;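 further: 100% = response to 3 µM Δ7-dafachronic acid high control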
DAX1 inh confirm: NR0B1 (human) inhibition, confirmation; shares compounds with DAX1 inh-2; HEK293T StAR-promoter luciferase reporter, SF-1/DAX-1 repression; inhibition, % at 6.8 µM; 2,400 tested, 87% active; AID 652134;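 active means inhibition above the average of every tested compound plus 3 SD, cut at about 3.8% in these data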;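 further: 0% = DAX-1 cells with DMSO and 100% = no DAX-1 control cells with DMSO; active compounds raise luminescence by relieving repression of the StAR reporter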
SF1 mutant ctr: counter-screen for DAX1 inhibitors: nonselective inhibitors with SF-1 AF2 mutant | HEK293 StAR-luciferase, luminescence | inhibition, % at 6.8 µM | 2,400 tested, 78% active | shares compounds with DAX1 inh-2;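 active means inhibition above the mean of all tested compounds plus 3 SD, cut at about 3% in these data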;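 further: 0% = DAX-1 transfected cells with DMSO and 100% = cells without DAX-1 with DMSO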
Starred values were filed as active, the others as inactive. This is a sample that favours compounds with a hit; in the whole collection about 4.1% have one here.

`O=C(/C=C/c1ccc([N+](=O)[O-])cc1)c1ccco1` gave hgDAF12 agonist -2, DAX1 inh-1 1, DAX1 inh-2 0, ssDAF12 agonist -1 and hcDAF-12 act -1.
`CC1(C)CC(=O)C2=C(C1)Nc1cc3c(cc1C2c1ccc(F)cc1)OCO3` (stereo unspecified) gave hgDAF12 agonist 1, DAX1 inh-1 0, DAX1 inh-2 0, ssDAF12 agonist -1 and hcDAF-12 act 0.
CCCCc1ccc(NC(=O)c2cnccn2)cc1 was read as hgDAF12 agonist 12*, DAX1 inh-1 -1, DAX1 inh-2 8.9*, ssDAF12 agonist 0, hcDAF-12 act 4, DAX1 inh confirm 11* and SF1 mutant ctr 7.5*.
For Oc1ccc2ccccc2c1CNc1ccc2ccccc2c1 the results were hgDAF12 agonist 3, DAX1 inh-1 0, DAX1 inh-2 0, ssDAF12 agonist 0 and hcDAF-12 act 4.
For Cn1ccnc1SCC(=O)Nc1ccc2ccccc2c1 the results were hgDAF12 agonist 9, DAX1 inh-1 0, DAX1 inh-2 5.7*, ssDAF12 agonist 1.2*, hcDAF-12 act 5, DAX1 inh confirm 10* and SF1 mutant ctr 6.3*.
COc1cc(C)ccc1OCc1cc(C(=O)N2CCCCCCC2)no1 was read as hgDAF12 agonist 9, DAX1 inh-1 1, DAX1 inh-2 4.6*, ssDAF12 agonist 1, hcDAF-12 act 2, DAX1 inh confirm 5.4* and SF1 mutant ctr 3.5*.
`C/C(=N\NC(=O)c1nnn(-c2nonc2N)c1-c1ccccc1)c1cccnc1` gave hgDAF12 agonist 3, DAX1 inh-1 1, DAX1 inh-2 0, ssDAF12 agonist -1 and hcDAF-12 act 1.
`O=[N+]([O-])c1cc(-c2ccc(C(=S)N3CCOCC3)o2)ccc1Cl` gave hgDAF12 agonist 1, DAX1 inh-1 1, DAX1 inh-2 1, ssDAF12 agonist 0 and hcDAF-12 act 5.
CCOC(=O)c1c(NC(=O)C2C3CCC(O3)C2C(=O)O)sc(C)c1-c1ccc(C)cc1 (stereo unspecified) was read as hgDAF12 agonist 0, DAX1 inh-1 1, DAX1 inh-2 1, ssDAF12 agonist -1 and hcDAF-12 act 0.
`O=C(CSc1nnc(NC(=O)c2ccccc2F)s1)NCc1ccco1` gave hgDAF12 agonist 7, DAX1 inh-1 1, DAX1 inh-2 6.3*, ssDAF12 agonist 0, hcDAF-12 act 2, DAX1 inh confirm 5.9* and SF1 mutant ctr 6.4*.
Cc1ccsc1C(=O)NNC(=O)C1C2C=CC(C2)C1C(=O)O (stereo unspecified) was read as hgDAF12 agonist 17*, DAX1 inh-1 3, DAX1 inh-2 5.2*, ssDAF12 agonist 1.1*, hcDAF-12 act 9.5*, DAX1 inh confirm 3.8* and SF1 mutant ctr 2.
`CCN(Cc1ccncc1)C(=O)c1cc(COc2ccc(C)c(C)c2)on1` gave hgDAF12 agonist 0, DAX1 inh-1 1, DAX1 inh-2 -4, ssDAF12 agonist -1 and hcDAF-12 act -2.
CCCCC(=O)N1CCN(c2nc3ccc(F)cc3s2)CC1 was read as hgDAF12 agonist 5, DAX1 inh-1 0, DAX1 inh-2 5.2*, ssDAF12 agonist -1, hcDAF-12 act 2, DAX1 inh confirm 3 and SF1 mutant ctr 3.8*.
Screening CC(C)(C)NC(=O)C(c1ccc(-c2ccccc2)cc1)n1c(=O)c(-c2cc3ccccc3[nH]2)nc2ccccc21 (stereo unspecified) returned hgDAF12 agonist 5, DAX1 inh-2 4.9*, ssDAF12 agonist 1.4*, hcDAF-12 act 5, DAX1 inh confirm 4.4* and SF1 mutant ctr 4.6*.
Screening Cc1ccc2c(c1)C1CS(=O)(=O)N(C3CCCC3)C(=O)N1C2 (stereo unspecified) returned hgDAF12 agonist 3, DAX1 inh-2 1, ssDAF12 agonist -1 and hcDAF-12 act 2.
`COC(=O)[C@]12C[C@H](CC(=O)N3CCCCC3)C(=O)N(Cc3ccc(Cl)cc3Cl)C1=C[C@H](COCc1ccccc1)O[C@@H]2C` gave hgDAF12 agonist -4, DAX1 inh-2 -2, ssDAF12 agonist -1 and hcDAF-12 act -3.
